Assay results as given in the supplement of paper PMC12819154, “High-throughput peptide-centric local stability assay extends protein–ligand identification to membrane proteins, tissues and bacteria” (Nature Structural & Molecular Biology, 2025).
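Note: lysate desalted by size exclusion to strip endogenous ATP, peptide intensities built from DIA-NN precursor signals, and peptides missing any value discarded before comparison.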

Chain of UniProt P23898 (P23898 whole entry): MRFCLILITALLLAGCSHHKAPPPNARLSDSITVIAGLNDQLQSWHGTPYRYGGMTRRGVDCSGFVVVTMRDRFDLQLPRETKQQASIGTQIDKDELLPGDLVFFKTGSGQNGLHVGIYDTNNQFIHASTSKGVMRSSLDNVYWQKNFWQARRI
Chain of UniProt P25535 (P25535 whole entry): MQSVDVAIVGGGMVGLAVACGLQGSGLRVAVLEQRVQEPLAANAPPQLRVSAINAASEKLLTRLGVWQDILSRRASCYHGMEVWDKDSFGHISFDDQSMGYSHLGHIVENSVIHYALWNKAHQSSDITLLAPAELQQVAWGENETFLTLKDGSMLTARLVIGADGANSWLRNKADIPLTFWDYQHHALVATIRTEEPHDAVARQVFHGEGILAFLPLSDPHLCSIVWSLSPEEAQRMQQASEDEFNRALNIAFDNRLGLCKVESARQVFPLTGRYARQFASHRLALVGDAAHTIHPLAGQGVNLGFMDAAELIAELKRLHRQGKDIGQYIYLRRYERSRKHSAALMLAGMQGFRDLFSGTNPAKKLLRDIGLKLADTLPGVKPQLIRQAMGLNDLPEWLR
Chain of UniProt P76097 (P76097 whole entry): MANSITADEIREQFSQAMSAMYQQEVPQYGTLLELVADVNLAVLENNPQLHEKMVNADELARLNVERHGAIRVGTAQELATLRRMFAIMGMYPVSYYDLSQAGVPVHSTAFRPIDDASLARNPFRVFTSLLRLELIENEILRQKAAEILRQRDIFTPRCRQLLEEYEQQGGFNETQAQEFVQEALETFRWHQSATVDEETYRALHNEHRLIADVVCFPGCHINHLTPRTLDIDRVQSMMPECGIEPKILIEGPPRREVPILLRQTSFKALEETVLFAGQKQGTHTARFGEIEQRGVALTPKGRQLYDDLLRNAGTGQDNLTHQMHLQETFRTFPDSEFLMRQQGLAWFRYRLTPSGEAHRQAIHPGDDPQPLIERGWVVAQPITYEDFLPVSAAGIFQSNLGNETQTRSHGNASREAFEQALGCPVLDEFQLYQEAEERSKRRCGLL
Chain of UniProt P11454 (P11454 whole entry): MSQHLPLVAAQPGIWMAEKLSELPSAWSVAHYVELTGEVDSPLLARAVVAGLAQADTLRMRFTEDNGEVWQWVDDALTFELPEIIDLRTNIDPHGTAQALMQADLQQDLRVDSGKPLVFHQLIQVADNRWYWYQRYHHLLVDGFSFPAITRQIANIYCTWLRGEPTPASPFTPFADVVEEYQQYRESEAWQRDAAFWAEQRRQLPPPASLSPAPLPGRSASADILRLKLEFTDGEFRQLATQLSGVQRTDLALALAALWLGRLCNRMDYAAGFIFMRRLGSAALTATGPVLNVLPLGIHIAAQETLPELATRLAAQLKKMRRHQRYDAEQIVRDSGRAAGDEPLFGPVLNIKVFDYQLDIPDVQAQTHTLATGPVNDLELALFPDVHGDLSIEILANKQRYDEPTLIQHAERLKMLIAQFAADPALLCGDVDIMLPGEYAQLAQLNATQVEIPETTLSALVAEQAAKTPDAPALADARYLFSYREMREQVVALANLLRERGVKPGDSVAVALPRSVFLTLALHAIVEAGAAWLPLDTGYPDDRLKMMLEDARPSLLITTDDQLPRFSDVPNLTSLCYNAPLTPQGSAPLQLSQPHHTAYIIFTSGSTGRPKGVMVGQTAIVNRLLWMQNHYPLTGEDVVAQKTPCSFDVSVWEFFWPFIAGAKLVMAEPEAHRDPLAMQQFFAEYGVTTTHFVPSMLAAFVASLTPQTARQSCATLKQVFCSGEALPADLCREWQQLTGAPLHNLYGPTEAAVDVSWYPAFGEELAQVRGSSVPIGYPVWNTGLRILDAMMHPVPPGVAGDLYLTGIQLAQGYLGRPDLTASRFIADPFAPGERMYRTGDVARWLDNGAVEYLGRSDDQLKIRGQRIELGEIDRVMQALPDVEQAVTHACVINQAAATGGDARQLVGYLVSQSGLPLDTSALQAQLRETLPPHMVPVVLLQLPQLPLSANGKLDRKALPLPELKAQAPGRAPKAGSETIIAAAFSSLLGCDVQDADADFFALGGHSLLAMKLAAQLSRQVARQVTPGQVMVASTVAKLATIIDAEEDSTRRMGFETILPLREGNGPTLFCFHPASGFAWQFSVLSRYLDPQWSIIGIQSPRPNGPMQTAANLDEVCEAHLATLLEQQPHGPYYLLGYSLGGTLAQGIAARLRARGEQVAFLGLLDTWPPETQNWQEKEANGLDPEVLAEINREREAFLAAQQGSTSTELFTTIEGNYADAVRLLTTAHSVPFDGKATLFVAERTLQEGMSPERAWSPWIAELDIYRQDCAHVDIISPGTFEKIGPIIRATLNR
Chain of UniProt P77302 (P77302 whole entry): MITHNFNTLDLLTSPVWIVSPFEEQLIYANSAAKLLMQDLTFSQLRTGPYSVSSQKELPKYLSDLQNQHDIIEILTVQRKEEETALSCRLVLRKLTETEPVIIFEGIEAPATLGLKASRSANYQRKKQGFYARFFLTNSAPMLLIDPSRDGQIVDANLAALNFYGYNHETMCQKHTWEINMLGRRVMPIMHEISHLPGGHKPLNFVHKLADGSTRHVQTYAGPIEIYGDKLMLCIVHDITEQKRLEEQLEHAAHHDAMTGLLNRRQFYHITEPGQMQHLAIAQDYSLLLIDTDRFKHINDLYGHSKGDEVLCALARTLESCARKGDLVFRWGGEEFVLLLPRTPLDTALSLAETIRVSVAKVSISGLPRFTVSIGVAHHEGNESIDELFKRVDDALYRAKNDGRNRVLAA
Chain of UniProt P23538 (P23538 whole entry): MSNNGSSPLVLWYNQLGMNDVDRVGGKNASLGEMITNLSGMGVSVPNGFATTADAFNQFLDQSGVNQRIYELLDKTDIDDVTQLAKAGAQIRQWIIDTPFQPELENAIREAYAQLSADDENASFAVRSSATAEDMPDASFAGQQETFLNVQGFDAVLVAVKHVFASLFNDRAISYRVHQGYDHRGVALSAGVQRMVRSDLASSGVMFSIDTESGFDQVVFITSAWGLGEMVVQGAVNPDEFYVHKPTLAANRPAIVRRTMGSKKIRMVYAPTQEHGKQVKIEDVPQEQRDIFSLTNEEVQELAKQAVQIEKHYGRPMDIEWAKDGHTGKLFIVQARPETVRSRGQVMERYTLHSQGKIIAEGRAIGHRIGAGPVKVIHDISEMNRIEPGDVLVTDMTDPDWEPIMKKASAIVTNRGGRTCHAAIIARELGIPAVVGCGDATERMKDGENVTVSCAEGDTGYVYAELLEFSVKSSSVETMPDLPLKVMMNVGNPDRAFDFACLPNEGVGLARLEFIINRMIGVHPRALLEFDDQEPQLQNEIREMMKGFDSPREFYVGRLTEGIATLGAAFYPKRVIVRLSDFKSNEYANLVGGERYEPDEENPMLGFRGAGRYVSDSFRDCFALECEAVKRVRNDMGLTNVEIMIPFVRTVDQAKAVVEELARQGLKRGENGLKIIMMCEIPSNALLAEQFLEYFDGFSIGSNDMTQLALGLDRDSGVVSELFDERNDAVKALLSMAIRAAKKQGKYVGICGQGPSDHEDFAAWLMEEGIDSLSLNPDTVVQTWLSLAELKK
Chain of UniProt P77756 (P77756 whole entry): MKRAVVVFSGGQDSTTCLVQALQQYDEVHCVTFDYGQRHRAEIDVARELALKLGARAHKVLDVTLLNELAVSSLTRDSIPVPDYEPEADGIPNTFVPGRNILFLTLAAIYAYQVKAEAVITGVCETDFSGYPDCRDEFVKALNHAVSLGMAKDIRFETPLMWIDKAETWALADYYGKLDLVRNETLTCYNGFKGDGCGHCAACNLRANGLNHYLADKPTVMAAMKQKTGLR
Chain of UniProt P64554 (P64554 whole entry): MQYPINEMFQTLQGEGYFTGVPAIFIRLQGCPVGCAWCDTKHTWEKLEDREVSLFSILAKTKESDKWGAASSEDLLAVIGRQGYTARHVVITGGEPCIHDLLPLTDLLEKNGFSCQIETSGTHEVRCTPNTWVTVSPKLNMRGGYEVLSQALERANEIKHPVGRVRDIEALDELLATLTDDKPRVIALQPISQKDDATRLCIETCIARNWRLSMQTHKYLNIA
Chain of UniProt P0A7D4 (P0A7D4 whole entry): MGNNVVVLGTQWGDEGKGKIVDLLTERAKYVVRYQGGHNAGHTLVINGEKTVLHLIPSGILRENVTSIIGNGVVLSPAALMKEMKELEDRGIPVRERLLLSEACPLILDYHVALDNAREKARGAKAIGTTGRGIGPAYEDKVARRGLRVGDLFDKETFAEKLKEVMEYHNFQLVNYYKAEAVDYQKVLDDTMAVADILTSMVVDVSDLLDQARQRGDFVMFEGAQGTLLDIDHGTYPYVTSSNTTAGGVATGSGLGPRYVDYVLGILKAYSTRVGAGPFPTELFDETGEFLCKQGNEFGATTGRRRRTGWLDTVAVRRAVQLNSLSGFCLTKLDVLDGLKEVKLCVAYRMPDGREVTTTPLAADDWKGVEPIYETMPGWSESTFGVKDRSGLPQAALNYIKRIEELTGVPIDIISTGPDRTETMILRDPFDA
Chain of UniProt P0ACW4 (P0ACW4 whole entry): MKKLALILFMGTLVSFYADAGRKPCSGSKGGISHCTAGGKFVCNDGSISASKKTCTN
Chain of UniProt P76046 (P76046 whole entry): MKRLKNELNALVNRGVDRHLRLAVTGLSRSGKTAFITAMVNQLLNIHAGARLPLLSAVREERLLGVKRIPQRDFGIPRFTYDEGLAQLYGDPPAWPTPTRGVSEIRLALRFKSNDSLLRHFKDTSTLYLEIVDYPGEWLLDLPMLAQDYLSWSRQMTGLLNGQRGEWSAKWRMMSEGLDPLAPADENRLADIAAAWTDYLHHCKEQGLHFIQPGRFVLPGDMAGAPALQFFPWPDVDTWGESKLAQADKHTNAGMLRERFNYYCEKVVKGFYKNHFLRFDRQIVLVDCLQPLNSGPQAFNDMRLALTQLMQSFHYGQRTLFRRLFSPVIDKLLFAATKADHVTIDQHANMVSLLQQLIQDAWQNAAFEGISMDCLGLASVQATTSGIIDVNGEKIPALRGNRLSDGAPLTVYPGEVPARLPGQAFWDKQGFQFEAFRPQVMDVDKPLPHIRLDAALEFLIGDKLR

What follows are targets tested with Nc1ncnc2c1ncn2[C@@H]1O[C@H](COP(=O)(O)OP(=O)(O)OP(=O)(O)O)[C@@H](O)[C@H]1O [adenosine 5'-triphosphate] (assay: log2 fold change of tryptic peptide abundance, ligand vs vehicle (limited proteolysis) (log2 ratio); higher = more trypsin-susceptible (destabilized)). Details: ligand concentration: 5 mM; sample: E. coli desalted lysate; replicate design: treated before aliquoting.
Method: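 HT-PELSA: desalted E. coli K-12 BW25113 lysate (with 12 mM MgCl2) incubated with 5 mM ATP (pH 7) or water for 30 min at 25 C, then a 4 min trypsin pulse at 22 C. Peptides were quantified by DIA-MS (4 replicates). Value is the peptide log2 fold change (treated/control); negative = stabilized. Scale: negative = ligand-stabilized region.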
“UniProt P38097 (peptide sequence: VTVYEPQQAAAHSER, peptide start residue: 840)” was tested, and the log2 fold change was -1.32.
Target “UniProt P76046 (peptide sequence: RLKNELNALVNR, peptide start residue: 3)” has a log2 fold change of 0.559.
Target “UniProt P76193 (peptide sequence: TGTPVKVINEPVKYSVEPNGMR, peptide start residue: 226)” has a log2 fold change of -0.912.
Work on “UniProt P0A9M8 (peptide sequence: LSVFKPIAQPRTGGDAPDQTTTIVR, peptide start residue: 34)” yielded a log2 fold change of 2.79.
With “UniProt P17846 (peptide sequence: IHKGDFR, peptide start residue: 385)” the log2 fold change was 1.23.
For “UniProt P77171 (peptide sequence: GRQGAQLTLPGEQFLTHAVR, peptide start residue: 61)”, the log2 fold change was 0.909.
In the case of “UniProt P0AEC3 (peptide sequence: FTQQGQVTVR, peptide start residue: 413)”, the log2 fold change was -2.53.
In the case of “UniProt P20966 (peptide sequence: FAGKPMYR, peptide start residue: 175)”, the log2 fold change was 1.06.
“UniProt P0A7D4 (peptide sequence: EMKELEDR, peptide start residue: 83)” showed a log2 fold change of -1.78.
“UniProt P23305 (peptide sequence: DLGLAGASLR, peptide start residue: 115)” showed a log2 fold change of 0.488.
In the case of “UniProt P24202 (peptide sequence: LKSRPDAVDLDPK, peptide start residue: 114)”, the log2 fold change was 0.712.
Work on “UniProt P39325 (peptide sequence: STLYLPDTAKEELEK, peptide start residue: 298)” yielded a log2 fold change of -1.01.
“UniProt P77756 (peptide sequence: HRAEIDVAR, peptide start residue: 39)” showed a log2 fold change of -2.3.
“UniProt P0ADP0 (peptide sequence: EALTFVQNYHPALR, peptide start residue: 34)” showed a log2 fold change of 0.493.
“UniProt P00561 (peptide sequence: NKHIDLR, peptide start residue: 493)” gave a log2 fold change of 1.32.
Work on “UniProt P76085 (peptide sequence: QLGGDASGCSLR, peptide start residue: 198)” yielded a log2 fold change of -1.23.
Work on “UniProt P76097 (peptide sequence: FGEIEQR, peptide start residue: 288)” yielded a log2 fold change of 0.885.
“UniProt P46850 (peptide sequence: KDAEVIDEIPMAYK, peptide start residue: 368)” gave a log2 fold change of -0.573.
For “UniProt P10908 (peptide sequence: VDAGSWYSK, peptide start residue: 79)”, the log2 fold change was -0.858.
“UniProt P0ACW4 (peptide sequence: GGISHCTAGGK, peptide start residue: 30)” gave a log2 fold change of -0.911.
“UniProt P25535 (peptide sequence: LADTLPGVKPQLIR, peptide start residue: 374)” gave a log2 fold change of 0.527.
With “UniProt P0AEE1 (peptide sequence: AIELKGHK, peptide start residue: 121)” the log2 fold change was 0.899.
Target “UniProt P23898 (peptide sequence: SSLDNVYWQK, peptide start residue: 137)” has a log2 fold change of 0.793.
Target “UniProt P64554 (peptide sequence: NGFSCQIETSGTHEVR, peptide start residue: 111)” has a log2 fold change of -0.431.
“UniProt P33940 (peptide sequence: EYYPQAK, peptide start residue: 403)” showed a log2 fold change of -1.61.
“UniProt P39452 (peptide sequence: IIDTYAEATR, peptide start residue: 646)” gave a log2 fold change of -1.19.
Target “UniProt P27830 (peptide sequence: ASSDHLVR, peptide start residue: 172)” has a log2 fold change of -0.668.
With “UniProt P08192 (peptide sequence: FQIVSESPR, peptide start residue: 290)” the log2 fold change was -0.913.
In the case of “UniProt P0C0L2 (peptide sequence: GQAHWEGDIKR, peptide start residue: 7)”, the log2 fold change was -0.717.
“UniProt P17888 (peptide sequence: TNYAVSGER, peptide start residue: 188)” showed a log2 fold change of -1.98.
With “UniProt P29018 (peptide sequence: HLSWVGQNPQLPAATLR, peptide start residue: 424)” the log2 fold change was -0.418.
“UniProt P30178 (peptide sequence: QMGSEEQEAK, peptide start residue: 22)” was tested, and the log2 fold change was -1.15.
Work on “UniProt P77302 (peptide sequence: KEEETALSCR, peptide start residue: 80)” yielded a log2 fold change of -1.39.
Target “UniProt P23538 (peptide sequence: QVKIEDVPQEQR, peptide start residue: 278)” has a log2 fold change of -2.56.
“UniProt P05719 (peptide sequence: FDTTDLVFVPK, peptide start residue: 54)” gave a log2 fold change of -0.655.
Work on “UniProt P76226 (peptide sequence: IKPLLHQCVR, peptide start residue: 10)” yielded a log2 fold change of -1.62.
With “UniProt P11454 (peptide sequence: IELGEIDR, peptide start residue: 867)” the log2 fold change was -1.19.
With “UniProt Q46889 (peptide sequence: LQQEGYR, peptide start residue: 188)” the log2 fold change was -0.564.
With “UniProt P27129 (peptide sequence: DVEPMQEK, peptide start residue: 157)” the log2 fold change was -0.645.
Work on “UniProt P0A9J4 (peptide sequence: HTEIDYINGFLLRR, peptide start residue: 254)” yielded a log2 fold change of 0.895.
